Screening data: PubChem BioAssay, Buhrlage Lab, Dana-Farber Cancer Institute and Novartis Institutes for BioMedical Research (Cambridge, Mass)
Only some compounds are listed: those with a hit (about 13% of all), similar ones and a draw of the others.
USP10 block = inhibitors of human USP10 deubiquitinase. Ubiquitin carboxyl-terminal hydrolase 10 (Homo sapiens), Q14694. purified USP10, Ub-rhodamine fluorescence, 60 min. inhibition, % at 20 µM. 1.1% of 47,000 active. AID 1645856, 2021
USP8 block = inhibitors of human USP8 deubiquitinase; Ubiquitin carboxyl-terminal hydrolase 8 (Homo sapiens), P40818; purified USP8, Ub-rhodamine cleavage fluorescence, 30 min; inhibition, % at 20 µM; 4.2% of 47,000 active; AID 1645853, 2021
USP30 inh = inhibitors of human USP30 deubiquitinase; purified USP30, Ub-rhodamine cleavage fluorescence; inhibition, % at 25 µM; Ubiquitin carboxyl-terminal hydrolase 30 (Homo sapiens), Q70CQ3; 5.3% of 47,000 active
USP28 inh = inhibitors of human USP28 deubiquitinase | Ubiquitin carboxyl-terminal hydrolase 28 (Homo sapiens), Q96RU2 | purified USP28, Ub-rhodamine cleavage fluorescence, 30 min | 3% of 47,000 active | inhibition, % at 25 µM
USP17 block = inhibitors of human USP17 deubiquitinase. Ubiquitin carboxyl-terminal hydrolase 17-like protein 5 (Homo sapiens), A8MUK1. purified USP17, Ub-rhodamine cleavage fluorescence, 3 h. inhibition, % at 50 µM. 6.5% of 47,000 active. AID 1645855, 2021
Of the large screens only hits and unclear results are named; the others gave an inactive call. Cut-off read from the data, not from the text of the source: active = inhibition above about 30%; inactive = the rest.

CCc1ccccc1NC(=O)c1c(O)c2cnn(C)c2[nH]c1=O	USP8 block 84
COc1ccc(N2CCn3c(SCC(=O)Nc4cccc(C(F)(F)F)c4)nnc32)cc1	none
CS(=O)(=O)N1CCN(Cc2ccc(=O)n(CC3CC3)c2)CC1	USP8 block 48
COc1ccc(CNC(=O)CN2C(=O)c3ccccc3C2c2c[nH]c3ccccc23)cc1 (stereo not drawn)	none
COCCCn1c(SCCc2ccccc2)nc2cc(OC)c(OC)cc2c1=N	USP17 block 42.8
N#Cc1ccccc1OCC(=O)N1CCC(c2nc3ccccc3o2)CC1	USP17 block 32
O=C(NCCc1c[nH]c2ccc(F)cc12)c1cn2cc(Cl)ccc2n1	none
CCCCN1CC(C(=O)Nc2ccc(C(=O)Nc3ccc(Cl)c(Cl)c3)cc2)CC1=O (stereo not drawn)	none
N#Cc1cccc(S(=O)(=O)N2CCc3nc4ccccc4n3CC2)c1	USP30 inh 51.3, USP17 block 30.2
Cc1cc(=O)n2c(n1)NC(Nc1ccc(Cl)cc1)=NC2c1cccnc1 (stereo not drawn)	none
Cc1nccn1Cc1nc(-c2cccc(F)c2)no1	none
CCn1cc2nc(SCC(=O)NC3CCCC3)n(Cc3ccccc3)c(=O)c2n1	none
CC(=O)c1cc2c(cc1NC(=O)c1oc3c(c1C)-c1[nH]ncc1CC3)OCO2	USP8 block 30.7, USP17 block 42.6
CCc1ccccc1Nc1cc(C(=O)NCC2CCCO2)c2ccccc2n1 (stereo not drawn)	none
N#Cc1cccc(C(=O)Nc2cccc(Oc3ccccc3)c2)c1	none
COC(=O)c1ccc2c(=O)n(CCCCCC(=O)NCCc3ccc(OC)c(OC)c3)c(=O)[nH]c2c1	USP8 block 46, USP30 inh 46
CCN(C(=O)c1cccc(NC(=O)c2ccccc2)c1)c1ccccc1	none
c1ccc(-c2cc3nc(NCCc4ccncc4)ccn3n2)cc1	none
CCc1nc2c(NC(=O)C3CCCCC3)cccn2n1	none (no result: USP17 block)
Cc1ccc2nc(CN(C)c3ccccc3)cc(=O)n2c1	USP8 block 74, USP17 block 36
Cc1ccc(CNC(=O)CCCn2c(=O)c3ccccc3n(Cc3cccc(F)c3)c2=O)cc1	USP17 block 39
Cc1cc(=O)n(CC(=O)Nc2ccccc2)c(Nc2ccc(C)c(C)c2)n1	none
COc1ccc(C(=O)N2CC(=O)N(Cc3ccc(Cl)cc3)CC(O)C2)cc1 (stereo not drawn)	none
Cc1cc(C)n(-c2nnc(NCc3ccc(Cl)cc3)nn2)n1	USP8 block 45
COC(=O)c1ccc(NC(=O)CSc2nnc(-c3ccc(O)cc3)n2Cc2ccco2)cc1	USP30 inh 84
COc1ccccc1C1CCN(Cc2c(C)[nH]c3ccccc23)CC1	USP30 inh 31
COc1ccccc1Nc1ncc(C(=O)N(C)Cc2ccccc2)c2ccccc12	USP8 block 69
c1ccc(Cc2nn3c(-c4ccncc4)nnc3c3ccccc23)cc1	USP30 inh 36, USP17 block 49
Cc1cn2nc(N3CCC4(CC3)CC4c3nc(-c4cccnc4)no3)sc2n1 (stereo not drawn)	none (no result: USP17 block)
Cc1ccc(Cl)cc1NC(=O)c1ccc(N(C)C)cc1	none
N#Cc1cccc(NC(=O)/C=C/c2cccc3ccccc23)c1	USP17 block 35
COc1ccc(OCCCn2c(CNC(=O)c3ccco3)nc3ccccc32)cc1	USP30 inh 48.2, USP17 block 40.7
c1coc(-c2cc3nc(NCCCn4ccnc4)ccn3n2)c1	USP17 block 46
Cc1ccccc1CNC(=O)c1c(O)c2cnn(Cc3ccccc3)c2[nH]c1=O	none
Cc1ccccc1NC(=O)C(C)n1c(=O)cc(-c2ccccc2)c2c(C)nn(C)c21 (stereo not drawn)	USP17 block 74
